Experimental data reported in paper PMC7862700, “An all-to-all approach to the identification of sequence-specific readers for epigenetic DNA modifications on cytosine”.

Legend:
Assay in all cases: DAPPL (digital affinity profiling via proximity ligation, sequencing); 10 mM Tris-HCl pH 7.5, 50 mM NaCl, 1 mM DTT, 4% glycerol, room temperature, 30 min; GST-TFs on glutathione beads, 16-mer random dsDNA library, 0.1% formaldehyde crosslink after washing; high values mean tight binding
FEV = molecular target: T1, FEV (Homo sapiens, UniProt Q99581 1-238); settings: protein: recombinant; tags: N-terminal GST; dsDNA, one strand shown
T1 sequence: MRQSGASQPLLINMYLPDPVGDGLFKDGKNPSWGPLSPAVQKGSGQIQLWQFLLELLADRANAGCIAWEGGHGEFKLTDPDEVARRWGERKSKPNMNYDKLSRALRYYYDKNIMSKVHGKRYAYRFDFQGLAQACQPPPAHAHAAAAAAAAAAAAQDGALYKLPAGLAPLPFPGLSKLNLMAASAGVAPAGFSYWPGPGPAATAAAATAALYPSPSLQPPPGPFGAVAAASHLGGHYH
In short: (§1)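 Beads coated with glutathione captured GST-fused human transcription factors that had been expressed in yeast, and the factors were then given DNA barcodes and pooled with a tag-only sample. The pools were incubated with 200 nmole of a random double-stranded 16-mer DNA library in Tris/NaCl/DTT/glycerol buffer for 30 min at room temperature, washed, crosslinked with 0.1% formaldehyde and proximity-ligated with BsaI/T4 ligase at 37 °C for 1 h. PCR amplification and Illumina NextSeq500 sequencing came last. Binding signal is each hexamer's read frequency for a factor divided by its frequency for the tag-only sample.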

ETV5 = ETV5 (Homo sapiens, UniProt P41161 1-510); settings: protein: recombinant; tags: N-terminal GST; dsDNA, one strand shown
Sequence of ETV5 (P41161 whole entry): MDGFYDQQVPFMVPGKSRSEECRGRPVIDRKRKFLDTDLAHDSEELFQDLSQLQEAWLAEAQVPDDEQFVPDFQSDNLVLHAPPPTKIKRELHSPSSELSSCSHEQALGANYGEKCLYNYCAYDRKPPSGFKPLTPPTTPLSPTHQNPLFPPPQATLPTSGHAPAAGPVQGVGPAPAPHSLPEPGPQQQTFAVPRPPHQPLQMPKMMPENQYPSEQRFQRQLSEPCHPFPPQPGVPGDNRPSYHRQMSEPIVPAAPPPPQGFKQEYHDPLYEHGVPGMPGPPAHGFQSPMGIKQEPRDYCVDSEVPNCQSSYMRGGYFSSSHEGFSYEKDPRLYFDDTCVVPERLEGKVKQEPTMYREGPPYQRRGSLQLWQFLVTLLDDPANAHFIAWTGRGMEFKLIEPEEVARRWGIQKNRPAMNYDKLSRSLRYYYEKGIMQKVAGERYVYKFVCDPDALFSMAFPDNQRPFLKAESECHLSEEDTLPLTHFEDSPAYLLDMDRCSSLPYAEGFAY
In short: as §1

HSF1 = HSF1 (Homo sapiens, UniProt Q00613 1-529); settings: protein: recombinant; tags: N-terminal GST; chain copies: 3; dsDNA, one strand shown
Sequence of HSF1 (Q00613 whole entry): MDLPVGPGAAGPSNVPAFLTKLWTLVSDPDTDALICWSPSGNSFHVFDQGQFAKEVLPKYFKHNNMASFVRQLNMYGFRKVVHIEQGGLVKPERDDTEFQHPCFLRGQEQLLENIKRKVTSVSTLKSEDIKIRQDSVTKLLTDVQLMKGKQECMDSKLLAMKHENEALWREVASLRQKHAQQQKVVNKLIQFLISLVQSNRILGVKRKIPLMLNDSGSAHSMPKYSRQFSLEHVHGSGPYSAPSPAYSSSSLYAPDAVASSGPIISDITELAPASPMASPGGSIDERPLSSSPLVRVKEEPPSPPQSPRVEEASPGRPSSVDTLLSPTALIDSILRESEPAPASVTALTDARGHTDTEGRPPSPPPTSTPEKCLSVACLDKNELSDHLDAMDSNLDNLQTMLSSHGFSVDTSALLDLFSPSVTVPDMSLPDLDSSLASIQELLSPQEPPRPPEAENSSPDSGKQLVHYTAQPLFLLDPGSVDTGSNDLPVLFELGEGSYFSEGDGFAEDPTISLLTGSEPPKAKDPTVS
In short: as §1

SPIC = molecular target: T2, SPIC (Homo sapiens, UniProt Q8N5J4 1-248); settings: protein: recombinant; tags: N-terminal GST; dsDNA, one strand shown
T2 sequence: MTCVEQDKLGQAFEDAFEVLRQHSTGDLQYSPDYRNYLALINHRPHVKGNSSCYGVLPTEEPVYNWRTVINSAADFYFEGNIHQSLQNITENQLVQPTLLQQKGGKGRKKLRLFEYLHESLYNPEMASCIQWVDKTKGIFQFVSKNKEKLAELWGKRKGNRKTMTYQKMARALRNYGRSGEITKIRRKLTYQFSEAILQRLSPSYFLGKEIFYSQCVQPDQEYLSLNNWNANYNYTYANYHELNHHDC
In short: as §1

ELF4 = ELF4 (Homo sapiens, UniProt Q99607 1-663); settings: protein: recombinant; tags: N-terminal GST; dsDNA, one strand shown
Sequence of ELF4 (Q99607 whole entry): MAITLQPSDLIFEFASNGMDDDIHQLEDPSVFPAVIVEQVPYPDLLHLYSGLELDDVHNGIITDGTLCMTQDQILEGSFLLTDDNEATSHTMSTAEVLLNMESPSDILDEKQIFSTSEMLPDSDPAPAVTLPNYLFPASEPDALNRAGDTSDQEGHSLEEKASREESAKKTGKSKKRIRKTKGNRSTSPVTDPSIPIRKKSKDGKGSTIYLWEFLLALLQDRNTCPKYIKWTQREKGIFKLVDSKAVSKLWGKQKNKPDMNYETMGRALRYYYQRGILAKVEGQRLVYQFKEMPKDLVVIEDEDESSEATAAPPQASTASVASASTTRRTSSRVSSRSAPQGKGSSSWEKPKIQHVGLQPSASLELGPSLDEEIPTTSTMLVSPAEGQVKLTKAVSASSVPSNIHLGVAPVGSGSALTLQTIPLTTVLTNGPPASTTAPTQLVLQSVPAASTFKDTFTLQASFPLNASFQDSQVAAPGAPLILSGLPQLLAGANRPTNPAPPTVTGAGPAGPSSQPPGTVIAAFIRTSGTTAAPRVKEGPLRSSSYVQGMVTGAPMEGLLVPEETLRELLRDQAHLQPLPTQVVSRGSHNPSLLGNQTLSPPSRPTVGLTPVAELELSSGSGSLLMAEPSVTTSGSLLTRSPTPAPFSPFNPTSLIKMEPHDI
In short: as §1

ELK4 = molecular target: T3, ELK4 (Homo sapiens, UniProt P28324-2 1-405); settings: protein: recombinant; tags: N-terminal GST; dsDNA, one strand shown
T3 sequence: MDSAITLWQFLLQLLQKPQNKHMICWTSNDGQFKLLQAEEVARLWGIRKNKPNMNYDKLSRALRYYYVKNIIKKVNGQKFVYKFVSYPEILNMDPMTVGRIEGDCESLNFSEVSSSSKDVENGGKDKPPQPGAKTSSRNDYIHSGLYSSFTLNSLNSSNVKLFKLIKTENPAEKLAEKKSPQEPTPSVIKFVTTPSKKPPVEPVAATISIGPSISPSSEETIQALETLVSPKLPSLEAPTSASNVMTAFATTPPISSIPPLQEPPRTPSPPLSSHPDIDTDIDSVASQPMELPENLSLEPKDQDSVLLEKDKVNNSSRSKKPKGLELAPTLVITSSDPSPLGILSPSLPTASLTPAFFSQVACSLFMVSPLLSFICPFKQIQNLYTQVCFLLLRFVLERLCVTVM
In short: as §1

ETV2 = molecular target: T4, ETV2 (Homo sapiens, UniProt O00321 1-342); settings: protein: recombinant; tags: N-terminal GST; dsDNA, one strand shown
T4 sequence: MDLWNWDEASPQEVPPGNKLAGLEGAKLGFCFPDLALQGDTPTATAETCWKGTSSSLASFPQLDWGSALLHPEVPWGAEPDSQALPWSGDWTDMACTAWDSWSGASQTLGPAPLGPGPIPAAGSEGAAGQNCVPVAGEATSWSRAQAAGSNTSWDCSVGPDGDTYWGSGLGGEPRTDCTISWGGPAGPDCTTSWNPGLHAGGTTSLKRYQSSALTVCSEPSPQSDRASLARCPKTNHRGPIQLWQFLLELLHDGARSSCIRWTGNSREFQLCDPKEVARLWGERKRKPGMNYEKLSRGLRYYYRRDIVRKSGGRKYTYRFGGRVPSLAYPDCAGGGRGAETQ
In short: as §1

ELF3 = molecular target: T5, ELF3 (Homo sapiens, UniProt P78545 1-371); settings: protein: recombinant; tags: N-terminal GST; dsDNA, one strand shown
T5 sequence: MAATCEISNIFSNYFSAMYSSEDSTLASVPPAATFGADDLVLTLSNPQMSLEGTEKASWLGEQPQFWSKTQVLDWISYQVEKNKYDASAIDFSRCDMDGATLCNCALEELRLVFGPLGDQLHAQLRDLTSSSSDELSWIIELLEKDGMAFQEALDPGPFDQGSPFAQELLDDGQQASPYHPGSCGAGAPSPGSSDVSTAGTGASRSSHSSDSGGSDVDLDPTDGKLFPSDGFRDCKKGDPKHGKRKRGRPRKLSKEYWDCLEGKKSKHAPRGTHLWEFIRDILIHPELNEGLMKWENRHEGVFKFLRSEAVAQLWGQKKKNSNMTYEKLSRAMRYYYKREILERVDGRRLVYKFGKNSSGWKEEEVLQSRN
In short: as §1

CRX = CRX (Homo sapiens, UniProt O43186 1-299); settings: protein: recombinant; tags: N-terminal GST; dsDNA, one strand shown
Sequence of CRX (O43186 whole entry): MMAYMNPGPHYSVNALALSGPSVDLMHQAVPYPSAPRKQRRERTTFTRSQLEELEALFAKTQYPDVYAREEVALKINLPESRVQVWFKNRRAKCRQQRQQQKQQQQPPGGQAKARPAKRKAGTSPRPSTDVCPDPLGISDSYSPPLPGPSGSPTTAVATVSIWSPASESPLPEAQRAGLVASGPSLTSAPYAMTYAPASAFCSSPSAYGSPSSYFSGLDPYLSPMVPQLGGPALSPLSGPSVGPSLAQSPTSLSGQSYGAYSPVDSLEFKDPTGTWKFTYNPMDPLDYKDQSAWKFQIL
In short: as §1

ETV1 = ETV1 (Homo sapiens, UniProt P50549 1-477); settings: protein: recombinant; tags: N-terminal GST; dsDNA, one strand shown
Sequence of ETV1 (P50549 whole entry): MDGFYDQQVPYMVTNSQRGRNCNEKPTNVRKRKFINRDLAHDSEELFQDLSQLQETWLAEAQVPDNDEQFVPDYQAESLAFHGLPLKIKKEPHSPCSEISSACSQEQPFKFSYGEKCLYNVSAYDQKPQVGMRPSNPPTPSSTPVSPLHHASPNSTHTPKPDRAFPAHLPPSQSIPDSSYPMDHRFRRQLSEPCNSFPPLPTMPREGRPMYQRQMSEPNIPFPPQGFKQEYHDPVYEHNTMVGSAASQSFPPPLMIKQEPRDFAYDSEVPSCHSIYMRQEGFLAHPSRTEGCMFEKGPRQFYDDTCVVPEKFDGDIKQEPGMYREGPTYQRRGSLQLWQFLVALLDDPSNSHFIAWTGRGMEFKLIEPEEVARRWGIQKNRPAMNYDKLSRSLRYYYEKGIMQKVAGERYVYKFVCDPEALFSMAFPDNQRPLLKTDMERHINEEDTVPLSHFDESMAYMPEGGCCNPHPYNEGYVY
In short: as §1

ERF = molecular target: T6, ERF (Homo sapiens, UniProt P50548 1-548); settings: protein: recombinant; tags: N-terminal GST; dsDNA, one strand shown
T6 sequence: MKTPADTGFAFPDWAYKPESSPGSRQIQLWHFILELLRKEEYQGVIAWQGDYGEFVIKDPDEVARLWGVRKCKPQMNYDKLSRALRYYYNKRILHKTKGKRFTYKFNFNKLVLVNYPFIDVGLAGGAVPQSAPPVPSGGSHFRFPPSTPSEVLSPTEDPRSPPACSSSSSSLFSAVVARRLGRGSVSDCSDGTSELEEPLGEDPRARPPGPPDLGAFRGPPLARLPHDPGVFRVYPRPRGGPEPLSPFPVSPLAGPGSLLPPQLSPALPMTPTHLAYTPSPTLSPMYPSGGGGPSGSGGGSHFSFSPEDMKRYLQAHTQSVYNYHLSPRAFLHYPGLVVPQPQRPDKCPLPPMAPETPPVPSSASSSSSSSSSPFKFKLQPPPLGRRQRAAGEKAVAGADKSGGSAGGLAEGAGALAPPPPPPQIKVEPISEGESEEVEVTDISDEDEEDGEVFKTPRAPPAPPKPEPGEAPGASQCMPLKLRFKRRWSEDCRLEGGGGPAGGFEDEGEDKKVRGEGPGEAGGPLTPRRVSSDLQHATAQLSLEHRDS
In short: as §1

ETV3L = molecular target: T7, ETV3L (Homo sapiens, UniProt Q6ZN32 1-361); settings: protein: recombinant; tags: N-terminal GST; dsDNA, one strand shown
T7 sequence: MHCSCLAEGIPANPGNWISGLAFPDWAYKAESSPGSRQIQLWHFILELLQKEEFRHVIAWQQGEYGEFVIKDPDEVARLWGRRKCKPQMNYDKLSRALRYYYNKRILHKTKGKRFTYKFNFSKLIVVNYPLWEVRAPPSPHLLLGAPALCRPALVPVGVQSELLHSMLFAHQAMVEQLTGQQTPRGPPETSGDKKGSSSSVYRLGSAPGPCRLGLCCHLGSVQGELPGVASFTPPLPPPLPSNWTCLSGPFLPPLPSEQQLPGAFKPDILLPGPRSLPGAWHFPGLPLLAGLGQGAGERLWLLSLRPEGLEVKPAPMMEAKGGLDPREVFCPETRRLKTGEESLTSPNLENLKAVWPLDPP
In short: as §1

ETS2 = molecular target: T8, ETS2 (Homo sapiens, UniProt P15036 1-469); settings: protein: recombinant; tags: N-terminal GST; dsDNA, one strand shown
T8 sequence: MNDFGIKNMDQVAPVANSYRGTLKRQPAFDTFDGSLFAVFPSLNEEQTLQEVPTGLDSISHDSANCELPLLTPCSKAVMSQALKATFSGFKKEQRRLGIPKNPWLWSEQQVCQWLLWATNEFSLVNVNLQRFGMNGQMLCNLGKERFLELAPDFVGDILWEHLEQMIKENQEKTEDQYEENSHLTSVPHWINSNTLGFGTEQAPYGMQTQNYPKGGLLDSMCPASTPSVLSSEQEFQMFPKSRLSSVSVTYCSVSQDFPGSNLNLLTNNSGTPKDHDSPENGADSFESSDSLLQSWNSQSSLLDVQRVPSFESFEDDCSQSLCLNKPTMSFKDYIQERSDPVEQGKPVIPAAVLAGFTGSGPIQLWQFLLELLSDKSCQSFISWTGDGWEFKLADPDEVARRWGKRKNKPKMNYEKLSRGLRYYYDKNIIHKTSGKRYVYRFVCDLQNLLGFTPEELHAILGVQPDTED
In short: as §1

SPDEF = molecular target: T9, SPDEF (Homo sapiens, UniProt O95238 1-335); settings: protein: recombinant; tags: N-terminal GST; dsDNA, one strand shown
T9 sequence: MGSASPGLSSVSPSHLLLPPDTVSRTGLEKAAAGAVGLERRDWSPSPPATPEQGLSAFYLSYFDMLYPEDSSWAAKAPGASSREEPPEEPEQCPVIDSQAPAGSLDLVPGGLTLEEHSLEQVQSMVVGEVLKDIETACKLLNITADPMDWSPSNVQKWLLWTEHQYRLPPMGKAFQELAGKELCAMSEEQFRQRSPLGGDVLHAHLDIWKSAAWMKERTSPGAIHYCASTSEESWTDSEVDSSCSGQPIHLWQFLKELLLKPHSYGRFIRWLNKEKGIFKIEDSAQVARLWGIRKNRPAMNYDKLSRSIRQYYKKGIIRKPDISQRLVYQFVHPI
In short: as §1

ETV7 = molecular target: T10, ETV7 (Homo sapiens, UniProt Q9Y603 1-341); settings: protein: recombinant; tags: N-terminal GST; dsDNA, one strand shown
T10 sequence: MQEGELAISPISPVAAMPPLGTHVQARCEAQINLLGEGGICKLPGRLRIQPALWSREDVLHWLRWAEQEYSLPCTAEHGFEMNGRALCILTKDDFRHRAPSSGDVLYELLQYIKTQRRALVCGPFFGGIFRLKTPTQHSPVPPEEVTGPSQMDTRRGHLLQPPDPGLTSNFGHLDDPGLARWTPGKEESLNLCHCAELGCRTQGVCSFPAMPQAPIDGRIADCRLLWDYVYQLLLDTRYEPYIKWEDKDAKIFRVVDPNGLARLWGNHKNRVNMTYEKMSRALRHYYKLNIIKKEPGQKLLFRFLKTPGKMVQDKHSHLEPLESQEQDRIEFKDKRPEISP
In short: as §1

ELF5 = molecular target: T11, ELF5 (Homo sapiens, UniProt Q9UKW6-2 1-255); settings: protein: recombinant; tags: N-terminal GST; dsDNA, one strand shown
T11 sequence: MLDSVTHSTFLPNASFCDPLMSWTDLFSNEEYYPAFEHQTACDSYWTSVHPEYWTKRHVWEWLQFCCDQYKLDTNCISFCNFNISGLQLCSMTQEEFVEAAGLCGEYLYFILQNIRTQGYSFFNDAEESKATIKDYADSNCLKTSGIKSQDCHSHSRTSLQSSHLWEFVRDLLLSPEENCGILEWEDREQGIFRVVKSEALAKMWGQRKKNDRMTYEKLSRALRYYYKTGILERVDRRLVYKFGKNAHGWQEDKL
In short: as §1

ETV3 = molecular target: T12, ETV3 (Homo sapiens, UniProt P41162-2 1-143); settings: protein: recombinant; tags: N-terminal GST; dsDNA, one strand shown
T12 sequence: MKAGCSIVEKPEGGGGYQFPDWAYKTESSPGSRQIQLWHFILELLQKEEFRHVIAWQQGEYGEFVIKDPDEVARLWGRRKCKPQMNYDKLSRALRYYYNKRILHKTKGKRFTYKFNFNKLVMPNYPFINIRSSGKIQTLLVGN
In short: as §1

ETV6 = ETV6 (Homo sapiens, UniProt P41212 1-452); settings: protein: recombinant; tags: N-terminal GST; dsDNA, one strand shown
Sequence of ETV6 (P41212 whole entry): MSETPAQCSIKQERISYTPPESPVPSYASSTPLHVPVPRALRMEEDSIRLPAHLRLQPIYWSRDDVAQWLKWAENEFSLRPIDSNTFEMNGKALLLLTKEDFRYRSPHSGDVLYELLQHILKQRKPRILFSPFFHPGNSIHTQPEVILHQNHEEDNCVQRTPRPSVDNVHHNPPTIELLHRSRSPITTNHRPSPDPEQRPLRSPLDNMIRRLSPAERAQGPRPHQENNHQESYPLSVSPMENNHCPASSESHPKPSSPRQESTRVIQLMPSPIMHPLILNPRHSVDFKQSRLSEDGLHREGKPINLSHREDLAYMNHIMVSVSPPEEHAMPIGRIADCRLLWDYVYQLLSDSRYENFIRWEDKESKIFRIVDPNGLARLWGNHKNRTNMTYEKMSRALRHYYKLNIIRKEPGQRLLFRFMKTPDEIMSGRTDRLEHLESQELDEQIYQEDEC
In short: as §1

Sequence: TACAAG
- binding signal (FEV): 1.01 fold enrichment (6-mer frequency, TF over GST control)
- binding signal (ETV5): 1.15 fold enrichment (6-mer frequency, TF over GST control)
- binding signal (HSF1): 1.07 fold enrichment (6-mer frequency, TF over GST control)
- binding signal (SPIC): 1.17 fold enrichment (6-mer frequency, TF over GST control)
- binding signal (ELF4): 1.1 fold enrichment (6-mer frequency, TF over GST control)
- binding signal (ELK4): 1.16 fold enrichment (6-mer frequency, TF over GST control)
- binding signal (ETV2): 1.03 fold enrichment (6-mer frequency, TF over GST control)
- binding signal (ELF3): 1.23 fold enrichment (6-mer frequency, TF over GST control)
- binding signal (CRX): 1.11 fold enrichment (6-mer frequency, TF over GST control)
- binding signal (ETV1): 1.06 fold enrichment (6-mer frequency, TF over GST control)
- binding signal (ERF): 1.1 fold enrichment (6-mer frequency, TF over GST control)
- binding signal (ETV3L): 1.05 fold enrichment (6-mer frequency, TF over GST control)
- binding signal (ETS2): 1.1 fold enrichment (6-mer frequency, TF over GST control)
- binding signal (SPDEF): 1.1 fold enrichment (6-mer frequency, TF over GST control)
- binding signal (ETV7): 1.02 fold enrichment (6-mer frequency, TF over GST control)
- binding signal (ELF5): 1.06 fold enrichment (6-mer frequency, TF over GST control)
- binding signal (ETV3): 1.02 fold enrichment (6-mer frequency, TF over GST control)
- binding signal (ETV6): 1.04 fold enrichment (6-mer frequency, TF over GST control)
